# Source: PubChem BioAssay AID1626 (SRMLSC, 2009)
# Hit rate of the full screen: of about 220,000 compounds, about 2,000 (0.91%) were called active. Another 2% or so got no clear call; they are omitted. Not all results are given here. Potency and affinity values are given separately. Values without a mark were called inactive. Cut-off read from the data, not from the text of the source: inconclusive = inhibition above about 80% without an active follow-up result; inactive = below that; test concentration not stated here.
# Assay: M. tuberculosis H37Rv growth inhibitors, H37Rv strain (AID 1626);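 note: bacteria incubated seven days before Alamar blue readout; 0% = bacteria only wells and 100% = bacteria with antibiotic wells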
# Details: hits give high values, concentration not given here
row,SMILES,inhibition [%]
1,O=C(O)/C=C\C(=O)Nc1ccc(Oc2ccccc2)cc1,-4.64
2,CCOC(=O)C(=O)Nc1ccc(Oc2ccccc2)cc1,-13.3
3,CC(C)(C)NC(=O)C1CC(=O)OC12CCOC(C)(C)C2 (stereo unspecified),0.06
4,COC(=O)CN(c1ccccc1)S(=O)(=O)c1ccc(F)cc1,-4.89
5,O=[N+]([O-])C(=c1ccc2c(c1)N1C3=C(CCCC3)CC3CCCCC31N=2)[N+](=O)[O-] (stereo unspecified),-8.62
6,O=C(CSCC(=O)NC1CCCC1)Nc1ccccc1,6.01
7,O=C(CSCC(=O)NC1CC1)Nc1ccccc1,-9.05
8,CC(=O)c1ccc(NC(=O)CSC(C)C)cc1,0.93
9,CC(=O)c1ccc(NC(=O)CSCCO)cc1,-4.48
10,CC(=O)Nc1ccc(S(=O)(=O)N2CCN(C(C)CCc3ccccc3)CC2)cc1 (stereo unspecified),-9.9
11,CCc1ccc(OCCCC(=O)O)c(Br)c1,-8.18
12,COC(=O)c1ccc(COc2ccc3c4c(c(=O)oc3c2)CCC4)o1,-7.47
13,Cc1cc(C)n2nc(SCC(=O)N/N=C/c3cccc(Br)c3)nc2n1,-4.74
14,O=C(NC1(C(F)(F)F)C(=O)Nc2c1c(=O)[nH]c(=O)n2Cc1ccco1)C1CC1 (stereo unspecified),1
15,C=CCNC(=O)CSc1nnc(-c2ccccc2Cl)n1-c1c(C)n(C)n(-c2ccccc2)c1=O,-3.15
16,COc1ccc(CCNC(=O)CSc2cn(Cc3cccc(C)c3)c3ccccc23)cc1OC,4.76
17,O=c1[nH]c(CN(CCO)CCO)nc2c1C1(CCCCC1)Cc1ccccc1-2,8.33
18,CCc1nc2c(c(=O)[nH]1)C1(CCCC1)Cc1ccccc1-2,12.8
19,O=c1[nH]c(NCCO)nc2c1C1(CCCCC1)Cc1ccccc1-2,-9.4
20,O=c1[nH]c(NCCO)nc2c1C1(CCCC1)Cc1ccccc1-2,-4.7
21,COc1cccc2c3c(c(C)nc12)CC(C)O3 (stereo unspecified),-3.67
22,Cc1cc2c(C)nc3ccccc3c2o1,-3.45
23,Cc1cc(C(=O)NNC(=O)CCCCC(=O)NNC(=O)c2cc(C)[nH]n2)n[nH]1,1.69
24,O=C(CCCSc1nc(-c2ccco2)cc(C(F)(F)F)n1)Nc1ccc2c(c1)OCO2,6.6

row,SMILES,inhibition [%]
1,Cc1noc2ncnc(Sc3ccccc3Cl)c12,8.85
2,Cc1ccccc1Sc1ncnc2onc(C)c12,-3.01
3,CCn1c(SCc2ccc(C(=O)Nc3nccs3)cc2)nnc1-c1ccc(N)cc1,2.31
4,CCn1c(SCc2ccc(C(=O)Nc3nccs3)cc2)nnc1-c1ccc(NC(C)=O)cc1,0.27
5,COC(=O)CNC(=O)c1cn(CC(C)C)c(=O)c2cc(OC)c(OC)cc12,-2.81
6,CC1CC(=O)c2cnc(N3CCOCC3)nc2C1 (stereo unspecified),5.78
7,O=C(CSc1nnnn1C1CCCC1)NCc1ccccc1,-3.18
8,N=c1n(CCN2CCCCC2)c2ccccc2n1CC(O)COc1ccccc1 (stereo unspecified),-5.72
9,CCCn1c(=N)n(CC(O)COc2cccc(C)c2)c2ccccc21 (stereo unspecified),4.16
10,COc1ccc(OCC(O)Cn2c(=N)n(CCN3CCOCC3)c3ccccc32)cc1 (stereo unspecified),3.12
11,CCCCn1c(=N)n(CC(O)COc2cccc(C)c2)c2ccccc21 (stereo unspecified),0.69
12,CC(C)N1CCN(Cc2nc3c(s2)CCCC3)CC1CCO (stereo unspecified),-2.24
13,COc1cc([C@@H]2c3cc4c(cc3[C@@H](NC3CCN(Cc5ccccc5)CC3)[C@H]3COC(=O)[C@H]23)OCO4)cc(OC)c1O,51.2
14,CC1=C(C(=O)OCc2ccc(C)cc2)C(c2ccc(O)c([N+](=O)[O-])c2)NC(=O)N1 (stereo unspecified),-1.03
15,COc1ccc(S(=O)(=O)N(CC(=O)NCC2CCCO2)c2ccccc2)cc1OC (stereo unspecified),-6.11
16,Cc1ncn2cc(-c3ccc(Cl)cc3Cl)[nH]c(=O)c12,11.2
17,Cc1cc(-c2ccc(Cl)cc2Cl)c(C#N)c(=O)[nH]1,-3.23
18,O=c1[nH]c(=O)n(-c2ccccc2)c2c1C(C(F)(F)F)(C(F)(F)F)N=C(CCC1CCCCC1)N2,-0.92
19,Cc1nc(N2CCOCC2)c2c(C)c(C(=O)Nc3ccccc3Cl)sc2n1,0.57
20,Cc1nc(N2CCN(c3ccccn3)CC2)c2c(C)c(C(=O)Nc3ccc(F)cc3F)sc2n1,79.3
21,Cc1nc(N2CCCCC2)c2c(C)c(C(=O)Nc3ccccc3C(F)(F)F)sc2n1,1.26
22,Cc1nc(N2CCOCC2)c2c(C)c(C(=O)Nc3ccc(F)cc3F)sc2n1,-1.7
23,CCN=C1NN=C(c2cc(C)n(Cc3ccco3)c2C)CS1,8.94
24,CCN(CCCNC(=O)CN(C)S(=O)(=O)c1ccc2c(c1)CCC(=O)N2)c1cccc(C)c1,-2.39

row,SMILES,inhibition [%]
1,O=C(COC(=O)C1CCN(S(=O)(=O)c2cccs2)CC1)Nc1ccccc1Br,-7.27
2,O=c1[nH]c2ccccc2n1CCCN1CCCCC1,-2.47
3,CCCCn1c(=O)[nH]c2ccccc21,3.85
4,O=C(Nc1cccc(Cl)c1)/C(=C\c1cccnc1)NC(=O)c1ccco1,2.59
5,Cc1ccc(OCCNC(=O)c2cccc(Oc3ccc(C(F)(F)F)cc3[N+](=O)[O-])c2)cc1,1.39
6,Oc1ccc2ccccc2c1CN1CCCC1,12.7
7,CN1CCN(Cc2c(O)ccc3cc(Br)ccc23)CC1,21
8,Cc1ccc2c(c1)C1CN(C)CCC1N2C(=O)c1cn(-c2ccccc2)nc1-c1ccccc1 (stereo unspecified),10.5
9,CC(=O)Nc1ccc(C(=O)NCC(=O)OCc2c(F)cccc2Cl)cc1,-1.08
10,O=C(CNC(=O)c1ccc(-c2ccccc2)cc1)OCc1c(Cl)cccc1Cl,-1.9
11,COc1ccc(N(C(=O)c2ccco2)C(C(=O)NC2CCCC2)c2ccc(N(C)C)cc2)cc1 (stereo unspecified),-10.8
12,COc1ccc(NC(=O)N/C=C/c2ccccc2)cc1,-0.86
13,COc1cc(C(C[N+](=O)[O-])c2c(N)n(C)c(=O)n(C)c2=O)ccc1O (stereo unspecified),1.8
14,COc1ccccc1C(C[N+](=O)[O-])c1c(N)n(C)c(=O)n(C)c1=O (stereo unspecified),40.8
15,CCCOc1cccc(C2C(C(=O)c3ccco3)=C(O)C(=O)N2CCN(CC)CC)c1 (stereo unspecified),-7.15
16,CC(C(=O)N1CCCC1)N1CCN(c2ccccc2O)CC1 (stereo unspecified),-5.08
17,C/C(O)=C(\N=Nc1cc(C)ccc1O)C(N)=O,0.25
18,Cc1ccc(Cn2ccc(NC(=O)c3cc(C4CC4)on3)n2)cc1,-5.45
19,CCc1nc2sc3ccccc3c(=O)c2c(=O)n1CCOC,-3.87
20,COc1ccc(Cn2c(C(C)C)nc3sc4ccccc4c(=O)c3c2=O)cc1,17.7
21,O=C(COc1ccccc1Br)Nc1ccccc1C(F)(F)F,1.69
22,COc1ccc2[nH]c3c(NCCC4=CCCCC4)ncnc3c2c1,50.8
23,O=c1c2[nH]c3ccccc3c2ncn1CCC1=CCCCC1,-3.83
24,CCNC(=S)NNC(=S)NCc1ccccc1,-6.54

row,SMILES,inhibition [%]
1,CCOC(=O)c1ccc(NC(C)=O)c([N+](=O)[O-])c1,-0.43
2,CCCNc1ccc(C(=O)OCC)cc1[N+](=O)[O-],-2.78
3,COc1cc(S(N)(=O)=O)c(OC)cc1N,-5.42
4,COC(=O)CCn1nc(-c2ccc(Cl)cc2)c2ccccc2c1=O,0.44
5,CCCNC(=O)C1CCN(S(=O)(=O)c2cccc3nonc23)CC1,3.34
6,O=C(NCc1cccs1)C(=O)NCC(c1ccco1)N1CCN(c2ccccc2F)CC1 (stereo unspecified),4.89
7,Cc1csc(NC(=O)C2CCCC2)n1,-11.7
8,CC1CC1C(=O)Nc1nc(-c2ccccc2)cs1 (stereo unspecified),-12.6
9,C[C@@H](C(=O)Nc1nc(-c2ccccn2)cs1)N1C(=O)C2CCCCC2C1=O (stereo partly specified),1.46
10,CC(=O)Nc1ccc(C(=O)Nc2nc(-c3ccccn3)cs2)cc1,0.25
11,Cc1ccnc2nc(C(=O)Nc3nc(-c4ccccn4)cs3)nn12,-1.5
12,O=C(/C=C\c1ccco1)Nc1nc(-c2ccccc2)cs1,9.29
13,O=C(/C=C/c1ccco1)Nc1nc(-c2ccccc2)cs1,9.68
14,CC1CC1C(=O)Nc1nc(-c2ccc(Cl)s2)cs1 (stereo unspecified),9.3
15,O=C(NCc1ccc(F)cc1)C1CCCN(S(=O)(=O)c2cccc3nsnc23)C1 (stereo unspecified),-3.19
16,NC1=NC(=O)C(Cc2cc(Cl)ccc2Cl)S1 (stereo unspecified),-5.29
17,CCOC(=O)C1(C)NC(c2ccc(OC)c(OC)c2)C2C(=O)N(CC)C(=O)C21 (stereo unspecified),-0.15
18,O=C(O)c1ccc(S(=O)(=O)c2ccc(Sc3ccc(C(=O)O)c(C(=O)O)c3)cc2)cc1,-20.9
19,CCOC(=O)COc1ccc(S(=O)(=O)NCc2ccco2)cc1,10.1
20,Cc1cc(C(=O)N2CCOCC2)c(C)o1,-4.61
21,COCCOc1ccc(C(F)(F)F)cc1NC(=O)c1ccc(C)cc1,2.93
22,CCN1C(=O)CC(c2ccco2)Sc2ccccc21 (stereo unspecified),4.45
23,O=P(O)(O)C12CC3CC(CC(C3)C1)C2,1.57
24,O=C(/C=C/c1cccc([N+](=O)[O-])c1)NCCSCc1ccc(Cl)cc1,11.2
